# Sampled rows, rich in hits. Any-hit rate of the full collection: about 0.81%.
# NCOA1 inh = SRC1 coactivator transcriptional activity inhibitors, primary screen, cell-based, luminescence | HEK293 GAL4-SRC1 luciferase reporter | AID 588354, 2011 | inhibition, % at 3.6 µM | hit rate 0.12% among 360,000;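 active = inhibition above the campaign mean plus 3 SD, with each screening campaign given its own cutoff, cut at about 60% in these data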;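 note: 0% = DMSO treated cells and 100% = gossypol at 36 µM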
# LRH-1 inv ag = LRH-1 (NR5A2) inverse agonists, primary screen, cell-based, luminescence, HEK293T, StAR-luciferase reporter; AID 602396, 2012; Nuclear receptor subfamily 5 group A member 2 (Homo sapiens), O00482; inhibition, % at 3.6 µM; LRH-1 transfected, 24 h; hit rate 0.13% among 360,000;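 active = inhibition above the mean inhibition of all tested compounds plus 3 SD, cut at about 73% in these data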;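 note: 0% = DMSO wells and 100% = reporter-only cells lacking LRH-1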
# Target sequence (O00482 whole entry, looked up): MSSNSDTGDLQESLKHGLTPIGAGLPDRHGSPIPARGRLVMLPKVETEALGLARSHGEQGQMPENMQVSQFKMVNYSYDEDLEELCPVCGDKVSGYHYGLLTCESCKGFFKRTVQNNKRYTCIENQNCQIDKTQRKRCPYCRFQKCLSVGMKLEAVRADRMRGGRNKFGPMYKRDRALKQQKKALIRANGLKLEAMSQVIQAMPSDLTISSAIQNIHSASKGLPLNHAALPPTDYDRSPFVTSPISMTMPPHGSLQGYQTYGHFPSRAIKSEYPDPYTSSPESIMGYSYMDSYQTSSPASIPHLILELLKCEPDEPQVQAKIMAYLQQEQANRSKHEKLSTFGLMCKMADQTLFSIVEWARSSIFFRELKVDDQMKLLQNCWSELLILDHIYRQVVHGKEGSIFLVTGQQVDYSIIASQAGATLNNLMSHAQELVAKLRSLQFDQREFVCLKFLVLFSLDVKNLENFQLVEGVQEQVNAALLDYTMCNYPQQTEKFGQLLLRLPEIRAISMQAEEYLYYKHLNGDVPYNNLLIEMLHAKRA
# NCOA2 inhibitor = inhibition of GAL4-SRC2 driven luciferase reporter, primary screen, SRC2 inhibitor project, cell-based, luminescence; Nuclear receptor coactivator 2 (Homo sapiens), Q15596; HEK293 GAL4-SRC2 luciferase reporter; inhibition, % at 9 µM; hit rate 0.17% among 370,000; AID 651957, 2012;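 active = inhibition above the mean inhibition of all tested compounds plus 3 SD, set per campaign, cut at about 52% in these data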;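 note: 0% = DMSO treated cells and 100% = cells given Gossypol at 36 µM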
# NR2F2 inh = NR2F2 transcriptional activity inhibitors, primary screen, cell-based, luciferase reporter, HEK293T, luminescence; COUP transcription factor 2 (Homo sapiens), P24468; AID 686940, 2013; inhibition, % at 8.6 µM; HEK293T NGFI-A luciferase reporter; hit rate 0.7% among 370,000;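 active = inhibition above a per-plate cutoff, mean inhibition of test wells between control levels plus 3 SD, cut at about 38% in these data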;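 note: cells cotransfected with COUP-TFII expression vector driving the NGFI-A reporter; 0% = median of COUP-TF2 test wells and 100% = reporter-only cells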
# NCOA3 inh = SRC3 coactivator transcriptional activity inhibitors, primary screen, cell-based, luminescence; Nuclear receptor coactivator 3 (Homo sapiens), Q9Y6Q9; hit rate 0.17% among 360,000; HEK293 GAL4-SRC3 luciferase reporter; AID 588352, 2011; inhibition, % at 3.6 µM;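 active = inhibition above a per-campaign cutoff, the mean of all compounds plus 3 SD, cut at about 60% in these data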;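 note: 0% = DMSO-treated cells and 100% = gossypol-treated cells at 36 µM; higher means less SRC3-driven luciferase light from the GAL4 reporter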
# VP16 Luc counter = Gal4-VP16 luciferase reporter inhibitors, counter-screen for COUP-TFII antagonist project, cell-based, luminescence, HEK293; shares compounds with NR2F2 inh; inhibition, % at 8.5 µM; hit rate 25% among 2,500; in the data active = inhibition above about 13%
# NR2F2 inh conf = NR2F2 transcriptional activity inhibitors, confirmation, cell-based, luciferase reporter, HEK293, triplicate; AID 687008, 2013; shares compounds with NR2F2 inh; HEK293 NGFI-A luciferase reporter, luminescence; hit rate 45% among 2,500; inhibition, % at 8.5 µM;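 active = mean inhibition over three repeats above a set limit taken from the earlier primary screen, cut at about 38% in these data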;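 note: 100% = cells given the luciferase reporter alone without the COUP-TF2 vector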
# * hit, by the source's call; / = not tested or not shown.
SMILES,NCOA1 inh,LRH-1 inv ag,NCOA2 inhibitor,NR2F2 inh,NCOA3 inh,VP16 Luc counter,NR2F2 inh conf
CC(C)C(NC(=O)Cc1ccccc1)C(=O)N1CCN(c2cccc(Cl)c2)CC1 (centres undefined),-5,-21,27,65*,16,1,13
COc1ccc(CCNC(=O)c2c(N)[nH]c(C(=O)c3ccccc3)c2-c2ccc(N(C)C)cc2)cc1,/,/,/,44*,/,-20,3
O=[N+]([O-])c1ccc(Cl)c(C2Nc3cccc4cccc(c34)N2)c1,-26,15,32,41*,17,1,0
CCOc1ccc2[nH]c3c(NCCc4ccc(OC)c(OC)c4)ncnc3c2c1,-29,-1,-10,49*,16,-11,5
COc1ccccc1Cn1c(C)nc2ccccc21,11,-13,2,-14,-6,/,/
Cc1cc(C(=O)CSc2nnnn2-c2ccc(O)cc2)c(C)n1Cc1ccc2c(c1)OCO2,-11,22,0,-2,-6,/,/
COc1cc(OC)c(OC)cc1CNc1cc(C)ccc1OC,9,26,29,39*,27,7,18
CCCCC(=O)N[C@H]1CC[C@@]23CCCN2C(=O)CCC[C@H]3[C@H]1C,/,/,/,3,/,/,/
Cc1nc(N2CCN(Cc3ccc4c(c3)OCO4)CC2)c2oc3ccccc3c2n1,-1,21,31,83*,4,-5,9
COc1cc(OC)cc(-c2cc3nc(C)c(CCC(=O)NC(C)CCc4ccco4)c(C)n3n2)c1 (centres undefined),-2,-3,32,26,12,/,/
COc1ccc(S[C@]2(C(=O)N3CCOCC3)CC(=O)N(C(=O)c3ccccc3)[C@@H]2c2ccc(OC)cc2)cc1,/,/,-16,29,/,/,/
CC(C)CCNC(=O)C1CCCN(C(=O)c2ccc3c(c2)NC(=O)CS3)C1 (centres undefined),/,/,0,-2,/,/,/
COc1ccccc1C(=O)Nc1nc2cc3c(cc2s1)OCCO3,-110,-144,/,/,-113,/,/
Cn1c(COc2ccccc2)nnc1SCC(=O)Nc1ccc(S(=O)(=O)Nc2nccs2)cc1,/,/,1,9,/,/,/
CCN(CC(=O)NCc1ccc(Cl)cc1)C(=O)c1cc(OC)cc(OC)c1,-2,-16,-7,53*,3,-7,-2
OC(C1=CC(=Cc2ccncc2)c2ccccc21)c1ccncc1 (centres undefined),-14,20,-7,37*,12,-6,-14
COC(=O)C[C@@H]1CC[C@H]2[C@@H](COc3ccc(NC(=O)Nc4ccccc4C)cc3C(=O)N2C)O1,/,/,0,-23,/,/,/
COC(=O)[C@@]12CCCCC=C1N(CCc1ccc(Cl)cc1)C(=O)[C@H]2CC(=O)NCCc1ccccc1OC,/,/,-8,17,/,/,/
Nc1[nH]c(C(=O)c2ccccc2)c(-c2ccc(O)cc2)c1C(=O)NCCc1c[nH]c2ccccc12,/,/,/,25,/,/,/
CCN(C(=O)c1ccc(C(C)(C)C)cc1)c1nnc(Cn2nnc3ccccc32)s1,4,33,21,76*,31,13*,72*
CCOC(=O)c1cnc(-n2nc(C)cc2C)nc1NC1CCCCC1,12,19,23,77*,5,-2,72*
COCC#Cc1ccc(CC[C@H]2O[C@H]3CC[C@@H](CO)O[C@H]3C[C@H]2n2cc(C(C)(C)O)nn2)cc1,/,/,22,1,/,/,/
O=C1C=C(c2c(O)ccc3ccccc23)c2ccccc2C1=O,-10,9,-35,58*,8,21*,43*
Cc1ccc(NC(=O)c2ccccc2NS(=O)(=O)c2ccc(F)cc2)cc1S(=O)(=O)N1CCCCC1,6,19,35,38*,39,-9,13
COc1ccc(CC(=O)Nc2ccncc2Cl)cc1,-3,44,24,51*,21,-4,32
SMILES,NCOA1 inh,LRH-1 inv ag,NCOA2 inhibitor,NR2F2 inh,NCOA3 inh,VP16 Luc counter,NR2F2 inh conf
CN(CC(=O)Nc1ccc(Cl)c(C(F)(F)F)c1)C(=O)Cc1n[nH]c(=O)c2ccccc12,-13,-22,28,46*,16,-5,10
Cc1ccc(NC(=O)C2(C)CCN2C(=O)C2(c3ccc(Cl)cc3)CC2)cc1 (centres undefined),-16,-23,21,13,-25,/,/
COc1ccc(CCNC(=O)C(C)n2nc(C)c3c(C)n(-c4ccc(C)cc4)nc3c2=O)c(OC)c1 (centres undefined),17,37,9,61*,35,4,62*
COc1cc(/C=N/NC(N)=S)cc(Br)c1OCc1ccccc1F,10,64,23,52*,37,24*,51*
Cc1sc2ncnc(NCC3COc4ccccc4O3)c2c1C (centres undefined),26,42,24,76*,30,-3,62*
CCCCCCCCCCCCCCCC[n+]1cccc2ccccc21,27,33,-13,54*,62*,15*,63*
COc1ccc(S[C@]2(C(=O)N3CCN(c4ncccn4)CC3)CC(=O)N(P(=O)(OC)OC)[C@@H]2c2ccc(OC)cc2)cc1,/,/,11,20,/,/,/
CCN(CC)S(=O)(=O)c1cccc(NC(=O)c2cncc(Br)c2)c1,11,-22,2,13,-8,/,/
O=C(Nc1cccnc1)c1ccc(CN2CCc3ccccc3C2)cc1,2,8,25,42*,-20,-14,10
COC(=O)c1cc(-c2cccc(C(C)C)c2)c(=O)n2c1CCC2,/,/,-13,11,/,/,/
COc1ccc(CN2CCC(C(=O)Nc3ccc(Oc4ccccc4)nc3)CC2)cc1F,11,6,37,48*,18,-1,31
Cc1ccc(C(=O)NCCN2C(=O)C3C4C=CC(C4)C3C2=O)cc1 (centres undefined),/,/,8,0,/,/,/
CC(C)C(=O)N[C@H]1[C@H](O)CCC[C@@]12C(=O)N(Cc1ccccc1)c1ccccc12,/,/,5,-2,/,/,/
Cc1c(C(=O)N2CCC(C)CC2)oc2ccc3c(c12)C(O)CC1(CCCCC1)O3 (centres undefined),-55,3,11,38*,-14,-4,5
COc1ccccc1NS(=O)(=O)c1ccc(-c2cnc(C3CC3)o2)cc1,17,7,1,-14,9,/,/
O=C(Nc1ccn(Cc2ccccc2F)n1)c1ccc(COc2ccc(Br)cc2)cc1,11,33,21,73*,21,-11,47*
COC(=O)[C@H]1C[C@@]2(Oc3ccc(Br)cc3)c3ccccc3N(C(=O)OC(C)(C)C)[C@H]2N1C(=O)OC(C)(C)C,/,/,5,0,/,/,/
O=C(Nc1ccc(Cc2ccncc2)cc1)C1CCC(N2C(=O)C3C4C=CC(C4)C3C2=O)CC1 (centres undefined),3,12,10,38*,2,0,6

# Compound activity as filed in PubChem.
